Drawing on the supplement of paper PMC12297408, this text covers gametocyte viability for nine compounds.

Where a name gives a salt, the structure may show the parent alone. Values without a mark were called inactive.

The test system of this assay is Plasmodium falciparum NF54/iGP1_RE9H ulg8 stage V gametocytes. In words: gametocyte viability (luciferase signal relative to DMSO control) (% of DMSO control); higher = less gametocytocidal activity, active = 50 or less. Particulars: exposure time: 72 h. In a few lines: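 Viability was calculated relative to the mean of DMSO vehicle wells on each plate. Day-12 stage V gametocytes of line NF54/iGP1_RE9Hulg8 (~2.5% gametocytemia, 3% hematocrit, 0.5% Albumax II medium) were exposed in 96-well plates to compounds at final 10 µM or 1 µM, one well each, for 72 h at 37 °C. Luminescence was then read on an IVIS Lumina II after D-luciferin addition.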

With `Cc1cc2ncc(-c3ccccc3)nc2cc1C`, the gametocyte viability was 91.2 (concentration: 1 µM) and 70.6 (concentration: 10 µM).
As to `CN1CC[C@H](c2c(O)cc(O)c3c(=O)cc(-c4ccccc4Cl)oc23)[C@H](O)C1` [Flavopiridol hydrochloride], the gametocyte viability runs as follows: (concentration: 1 µM) 106; (concentration: 10 µM) 111.
In the same order, the values of `Cc1ccc(F)c(NC(=O)Nc2ccc(-c3cccc4[nH]nc(N)c34)cc2)c1` [Linifanib (ABT-869)] are 90.6 and 89.4.
In the same order, the values of `CC(C)(C)c1cc(C=C(C#N)C(N)=S)cc(C(C)(C)C)c1O` are 103 and 102.
The matching figures for `O=c1cc(-c2cccc3c2Sc2ccccc2S3)oc(N2CCOCC2)c1`: 110 and 107.
On to `CCOc1cc2ncc(C#N)c(Nc3ccc(OCc4ccccn4)c(Cl)c3)c2cc1NC(=O)/C=C/CN(C)C` [Neratinib (HKI-272)], for which the gametocyte viability was 103 (concentration: 1 µM) and 104 (concentration: 10 µM).
The matching figures for `CC(C)n1cnc2c(NCc3ccccc3)nc(NCCO)nc21` [N9-isopropyl-olomoucine]: 92.7 and 91.
In the same order, the values of `Cn1cc(C2=C(c3cn(CCCSC(=N)N)c4ccccc34)C(=O)NC2=O)c2ccccc21` [Ro 31-8220 mesylate] are 123 and 78.9.
In the case of `O=c1c(-c2ccc(O)cc2)coc2cc(O)ccc12` [Daidzein], the gametocyte viability by setting is: (concentration: 1 µM) 116; (concentration: 10 µM) 109.
